Holding throughout (experiment): DAPPL (digital affinity profiling via proximity ligation, sequencing); 10 mM Tris-HCl pH 7.5, 50 mM NaCl, 1 mM DTT, 4% glycerol, room temperature, 30 min; GST-TFs on glutathione beads, 16-mer random dsDNA library, 0.1% formaldehyde crosslink after washing; high values mean tight binding
Holding throughout (conditions): protein: recombinant; tags: N-terminal GST; dsDNA, one strand shown

The target of one experiment is T1, FLI1 (Homo sapiens, UniProt Q01543 1-452).
T1 sequence: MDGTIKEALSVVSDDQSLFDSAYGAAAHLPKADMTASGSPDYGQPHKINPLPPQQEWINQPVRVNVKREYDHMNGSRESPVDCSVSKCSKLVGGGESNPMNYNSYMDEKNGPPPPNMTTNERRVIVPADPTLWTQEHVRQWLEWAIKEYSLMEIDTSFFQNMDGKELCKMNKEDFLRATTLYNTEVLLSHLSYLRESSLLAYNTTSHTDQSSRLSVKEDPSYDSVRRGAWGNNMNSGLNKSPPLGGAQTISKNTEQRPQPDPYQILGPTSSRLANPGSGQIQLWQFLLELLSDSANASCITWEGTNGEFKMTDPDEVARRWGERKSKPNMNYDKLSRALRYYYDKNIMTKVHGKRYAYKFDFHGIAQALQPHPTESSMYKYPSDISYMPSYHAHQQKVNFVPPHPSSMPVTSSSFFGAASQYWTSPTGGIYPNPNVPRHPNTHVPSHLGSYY
In a few lines: (§1)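 Sequencing on an Illumina NextSeq500 followed washing, crosslinking with 0.1% formaldehyde, proximity ligation (BsaI/T4 ligase, 1 h, 37 °C) and PCR amplification of pools that had been incubated for 30 min at room temperature with 200 nmole of a random double-stranded 16-mer DNA library in Tris/NaCl/DTT/glycerol buffer. Each pool held DNA-barcoded human transcription factors, expressed in yeast as GST fusions and captured on glutathione beads, plus a tag-only sample. Binding signal is a hexamer's read frequency for a factor divided by its frequency in the tag-only sample.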

For a further experiment, the target named is T2, ELK1 (Homo sapiens, UniProt P19419 1-428).
T2 sequence: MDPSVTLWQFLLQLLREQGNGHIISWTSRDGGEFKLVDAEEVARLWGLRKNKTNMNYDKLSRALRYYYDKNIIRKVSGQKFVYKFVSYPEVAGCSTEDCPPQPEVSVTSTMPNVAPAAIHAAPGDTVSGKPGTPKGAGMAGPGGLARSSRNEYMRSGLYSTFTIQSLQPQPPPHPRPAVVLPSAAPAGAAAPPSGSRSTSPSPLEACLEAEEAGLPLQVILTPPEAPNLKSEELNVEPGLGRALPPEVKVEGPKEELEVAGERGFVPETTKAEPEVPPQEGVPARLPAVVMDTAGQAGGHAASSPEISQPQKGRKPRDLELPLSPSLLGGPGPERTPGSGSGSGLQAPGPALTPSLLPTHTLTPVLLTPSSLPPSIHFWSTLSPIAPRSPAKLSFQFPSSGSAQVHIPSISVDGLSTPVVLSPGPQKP
In a few lines: as §1

A further experiment addresses T3, GABPA (Homo sapiens, UniProt Q06546 1-454).
T3 sequence: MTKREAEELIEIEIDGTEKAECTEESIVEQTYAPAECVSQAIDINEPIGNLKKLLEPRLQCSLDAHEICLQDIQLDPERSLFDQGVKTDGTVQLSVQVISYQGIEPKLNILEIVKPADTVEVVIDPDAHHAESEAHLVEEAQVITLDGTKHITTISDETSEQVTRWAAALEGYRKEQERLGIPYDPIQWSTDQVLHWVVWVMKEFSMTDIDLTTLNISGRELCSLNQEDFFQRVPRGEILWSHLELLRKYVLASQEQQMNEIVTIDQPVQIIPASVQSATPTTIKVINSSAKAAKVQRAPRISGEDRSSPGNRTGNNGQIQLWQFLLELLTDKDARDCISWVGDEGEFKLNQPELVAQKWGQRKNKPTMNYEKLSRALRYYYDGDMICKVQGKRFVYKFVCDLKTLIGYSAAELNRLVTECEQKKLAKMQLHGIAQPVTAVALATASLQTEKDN
The method, boiled down:
as §1

The target of another experiment is T4, ERG (Homo sapiens, UniProt P11308 1-479).
T4 sequence: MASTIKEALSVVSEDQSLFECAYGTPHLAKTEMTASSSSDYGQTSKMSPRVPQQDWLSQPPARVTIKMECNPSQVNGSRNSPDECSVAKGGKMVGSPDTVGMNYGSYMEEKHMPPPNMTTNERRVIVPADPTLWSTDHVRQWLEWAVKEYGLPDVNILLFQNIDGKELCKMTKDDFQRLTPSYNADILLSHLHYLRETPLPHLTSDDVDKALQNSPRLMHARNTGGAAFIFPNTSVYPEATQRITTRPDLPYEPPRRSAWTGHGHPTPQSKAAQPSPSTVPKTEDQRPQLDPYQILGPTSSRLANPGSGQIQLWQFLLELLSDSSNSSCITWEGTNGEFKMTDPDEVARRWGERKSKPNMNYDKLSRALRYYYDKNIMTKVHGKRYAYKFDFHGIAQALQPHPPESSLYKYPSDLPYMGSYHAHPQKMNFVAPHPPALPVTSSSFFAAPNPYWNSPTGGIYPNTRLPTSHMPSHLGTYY
In a few lines:
as §1

The next experiment deals with ELF1 (Homo sapiens, UniProt P32519 1-619). In a few lines:
as §1

Another experiment has as its target T5, EHF (Homo sapiens, UniProt Q9NZC4 1-300).
T5 sequence: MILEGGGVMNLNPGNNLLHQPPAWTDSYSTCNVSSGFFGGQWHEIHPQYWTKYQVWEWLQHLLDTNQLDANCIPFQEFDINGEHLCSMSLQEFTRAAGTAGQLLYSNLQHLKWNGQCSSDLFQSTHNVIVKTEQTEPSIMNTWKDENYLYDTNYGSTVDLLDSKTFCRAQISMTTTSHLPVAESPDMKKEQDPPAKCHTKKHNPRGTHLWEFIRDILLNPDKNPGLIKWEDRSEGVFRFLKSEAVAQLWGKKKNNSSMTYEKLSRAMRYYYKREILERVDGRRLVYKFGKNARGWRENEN
The method, boiled down:
as §1

In another experiment the target is SPI1 (Homo sapiens, UniProt P17947 1-270). The method, boiled down:
as §1

The target of a further experiment is SPIB (Homo sapiens, UniProt Q01892 1-262). The method, boiled down: as §1
Sequence of SPIB (Q01892 whole entry): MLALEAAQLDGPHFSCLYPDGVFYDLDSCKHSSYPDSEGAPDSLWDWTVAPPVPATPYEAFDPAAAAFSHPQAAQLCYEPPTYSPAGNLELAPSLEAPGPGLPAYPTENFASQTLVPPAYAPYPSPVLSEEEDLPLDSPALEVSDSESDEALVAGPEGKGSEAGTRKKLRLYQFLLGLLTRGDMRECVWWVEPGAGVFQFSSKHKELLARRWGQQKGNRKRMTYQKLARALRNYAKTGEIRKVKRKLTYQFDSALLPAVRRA
Another experiment deals with T6, ELK3 (Homo sapiens, UniProt P41970 1-407).
T6 sequence: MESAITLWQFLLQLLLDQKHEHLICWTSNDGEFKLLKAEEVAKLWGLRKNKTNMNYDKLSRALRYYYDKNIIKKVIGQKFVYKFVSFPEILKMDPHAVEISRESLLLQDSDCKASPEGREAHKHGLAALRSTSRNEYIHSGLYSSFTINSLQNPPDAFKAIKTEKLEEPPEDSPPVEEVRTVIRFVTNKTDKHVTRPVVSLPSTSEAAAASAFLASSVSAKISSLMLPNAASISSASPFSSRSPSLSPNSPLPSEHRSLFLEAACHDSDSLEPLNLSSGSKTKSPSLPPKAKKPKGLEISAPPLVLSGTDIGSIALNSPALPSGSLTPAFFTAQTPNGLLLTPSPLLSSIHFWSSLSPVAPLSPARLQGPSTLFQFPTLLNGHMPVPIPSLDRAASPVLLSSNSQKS
In a few lines:
as §1

A further experiment has as its target T7, FEV (Homo sapiens, UniProt Q99581 1-238).
T7 sequence: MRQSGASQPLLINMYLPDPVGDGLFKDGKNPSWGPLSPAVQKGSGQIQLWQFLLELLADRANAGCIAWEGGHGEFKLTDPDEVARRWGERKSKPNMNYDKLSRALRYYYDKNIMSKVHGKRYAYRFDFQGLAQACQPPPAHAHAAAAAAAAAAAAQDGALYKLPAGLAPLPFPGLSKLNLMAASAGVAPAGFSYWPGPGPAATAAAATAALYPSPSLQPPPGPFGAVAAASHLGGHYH
The method, boiled down:
as §1

Another experiment has as its target ETV5 (Homo sapiens, UniProt P41161 1-510). The method, boiled down:
as §1

The next experiment deals with T8, SPIC (Homo sapiens, UniProt Q8N5J4 1-248).
T8 sequence: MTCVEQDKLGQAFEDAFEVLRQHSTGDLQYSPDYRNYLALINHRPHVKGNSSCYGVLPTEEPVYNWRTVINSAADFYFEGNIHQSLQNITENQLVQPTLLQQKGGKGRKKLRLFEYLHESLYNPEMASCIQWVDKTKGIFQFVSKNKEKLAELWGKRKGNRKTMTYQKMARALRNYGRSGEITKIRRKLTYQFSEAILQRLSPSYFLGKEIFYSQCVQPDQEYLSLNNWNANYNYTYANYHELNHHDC
The method, boiled down: as §1

Another experiment concerns the target ELF4 (Homo sapiens, UniProt Q99607 1-663). In a few lines:
as §1

In another experiment the target is T9, ELK4 (Homo sapiens, UniProt P28324-2 1-405).
T9 sequence: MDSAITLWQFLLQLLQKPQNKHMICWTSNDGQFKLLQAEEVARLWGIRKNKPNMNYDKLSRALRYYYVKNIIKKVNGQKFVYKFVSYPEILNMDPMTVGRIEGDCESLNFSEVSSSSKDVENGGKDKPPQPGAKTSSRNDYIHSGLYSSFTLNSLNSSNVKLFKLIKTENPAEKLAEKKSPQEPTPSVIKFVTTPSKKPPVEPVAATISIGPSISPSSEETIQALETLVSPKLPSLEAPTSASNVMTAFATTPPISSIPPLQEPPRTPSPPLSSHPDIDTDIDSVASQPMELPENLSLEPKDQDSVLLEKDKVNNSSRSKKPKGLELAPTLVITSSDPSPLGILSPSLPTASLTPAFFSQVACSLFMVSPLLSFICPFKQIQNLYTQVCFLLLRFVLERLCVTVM
The method, boiled down:
as §1

A further experiment deals with T10, ETV2 (Homo sapiens, UniProt O00321 1-342).
T10 sequence: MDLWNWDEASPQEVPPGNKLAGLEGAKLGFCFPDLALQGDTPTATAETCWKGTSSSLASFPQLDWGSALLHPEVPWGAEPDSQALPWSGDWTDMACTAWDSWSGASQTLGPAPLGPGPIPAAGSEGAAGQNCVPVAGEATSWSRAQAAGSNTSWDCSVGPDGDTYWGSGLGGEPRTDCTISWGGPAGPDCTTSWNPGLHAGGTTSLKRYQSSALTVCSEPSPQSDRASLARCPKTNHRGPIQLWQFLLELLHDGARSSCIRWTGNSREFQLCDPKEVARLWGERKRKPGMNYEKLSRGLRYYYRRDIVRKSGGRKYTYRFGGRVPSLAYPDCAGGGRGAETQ
The method, boiled down: as §1

The target in another experiment is T11, ELF3 (Homo sapiens, UniProt P78545 1-371).
T11 sequence: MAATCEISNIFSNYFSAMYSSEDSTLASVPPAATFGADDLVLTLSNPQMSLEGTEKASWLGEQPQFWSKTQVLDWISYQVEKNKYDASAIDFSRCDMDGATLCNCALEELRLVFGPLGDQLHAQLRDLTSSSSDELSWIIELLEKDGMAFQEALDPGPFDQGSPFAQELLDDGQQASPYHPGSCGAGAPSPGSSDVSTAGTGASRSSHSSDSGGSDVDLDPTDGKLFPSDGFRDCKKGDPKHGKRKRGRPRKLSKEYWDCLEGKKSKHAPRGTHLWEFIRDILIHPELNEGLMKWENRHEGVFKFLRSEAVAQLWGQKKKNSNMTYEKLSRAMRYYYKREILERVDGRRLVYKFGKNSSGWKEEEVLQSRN
The method, boiled down: as §1

The next experiment addresses ETV1 (Homo sapiens, UniProt P50549 1-477). In a few lines: as §1

Sequence of ETV5 (P41161 whole entry): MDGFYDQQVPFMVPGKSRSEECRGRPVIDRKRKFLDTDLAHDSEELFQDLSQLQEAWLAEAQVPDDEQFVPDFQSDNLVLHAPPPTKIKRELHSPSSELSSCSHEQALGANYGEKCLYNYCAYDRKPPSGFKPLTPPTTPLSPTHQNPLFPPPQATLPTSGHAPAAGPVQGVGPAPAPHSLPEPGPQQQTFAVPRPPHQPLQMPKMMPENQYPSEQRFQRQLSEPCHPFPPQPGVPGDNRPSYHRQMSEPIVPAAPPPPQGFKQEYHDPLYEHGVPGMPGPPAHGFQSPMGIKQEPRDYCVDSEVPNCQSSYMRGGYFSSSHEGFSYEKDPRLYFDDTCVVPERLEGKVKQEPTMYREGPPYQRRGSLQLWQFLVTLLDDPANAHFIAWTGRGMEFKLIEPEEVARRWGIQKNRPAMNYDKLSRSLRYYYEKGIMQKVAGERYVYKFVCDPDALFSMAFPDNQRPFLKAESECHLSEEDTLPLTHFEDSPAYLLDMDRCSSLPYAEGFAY
Sequence of ELF4 (Q99607 whole entry): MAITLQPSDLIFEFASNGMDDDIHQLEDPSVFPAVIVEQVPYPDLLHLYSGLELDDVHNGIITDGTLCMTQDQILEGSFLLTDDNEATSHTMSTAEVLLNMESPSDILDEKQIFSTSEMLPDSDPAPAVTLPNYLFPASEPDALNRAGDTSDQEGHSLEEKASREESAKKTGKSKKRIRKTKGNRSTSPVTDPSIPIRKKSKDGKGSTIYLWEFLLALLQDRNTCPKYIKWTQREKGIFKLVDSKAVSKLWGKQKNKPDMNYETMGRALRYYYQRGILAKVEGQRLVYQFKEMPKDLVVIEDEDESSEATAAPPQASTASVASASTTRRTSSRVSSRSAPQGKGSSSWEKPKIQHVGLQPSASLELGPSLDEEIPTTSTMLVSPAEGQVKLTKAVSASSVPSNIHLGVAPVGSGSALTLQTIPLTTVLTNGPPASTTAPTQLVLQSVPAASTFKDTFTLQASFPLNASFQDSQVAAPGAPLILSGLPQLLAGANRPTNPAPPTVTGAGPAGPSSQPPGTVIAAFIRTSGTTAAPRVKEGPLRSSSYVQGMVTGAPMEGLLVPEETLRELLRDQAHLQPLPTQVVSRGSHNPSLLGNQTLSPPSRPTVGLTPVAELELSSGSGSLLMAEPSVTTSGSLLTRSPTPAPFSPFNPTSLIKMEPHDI
Sequence of ELF1 (P32519 whole entry): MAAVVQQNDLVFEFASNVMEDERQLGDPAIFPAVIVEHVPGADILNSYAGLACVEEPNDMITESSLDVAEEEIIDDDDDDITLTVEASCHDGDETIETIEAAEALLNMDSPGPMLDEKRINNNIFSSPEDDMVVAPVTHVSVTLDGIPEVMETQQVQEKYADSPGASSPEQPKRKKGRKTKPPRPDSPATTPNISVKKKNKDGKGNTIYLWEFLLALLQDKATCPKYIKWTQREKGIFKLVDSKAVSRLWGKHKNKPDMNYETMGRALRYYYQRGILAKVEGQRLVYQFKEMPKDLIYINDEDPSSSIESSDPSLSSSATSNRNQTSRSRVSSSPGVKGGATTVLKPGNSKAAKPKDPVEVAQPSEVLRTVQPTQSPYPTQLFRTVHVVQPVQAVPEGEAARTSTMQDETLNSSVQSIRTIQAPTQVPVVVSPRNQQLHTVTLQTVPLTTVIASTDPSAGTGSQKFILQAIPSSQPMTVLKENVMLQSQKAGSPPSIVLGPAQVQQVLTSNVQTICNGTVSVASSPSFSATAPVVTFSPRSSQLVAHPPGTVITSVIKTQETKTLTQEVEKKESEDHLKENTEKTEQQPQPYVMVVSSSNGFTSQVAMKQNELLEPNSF
Sequence of ETV1 (P50549 whole entry): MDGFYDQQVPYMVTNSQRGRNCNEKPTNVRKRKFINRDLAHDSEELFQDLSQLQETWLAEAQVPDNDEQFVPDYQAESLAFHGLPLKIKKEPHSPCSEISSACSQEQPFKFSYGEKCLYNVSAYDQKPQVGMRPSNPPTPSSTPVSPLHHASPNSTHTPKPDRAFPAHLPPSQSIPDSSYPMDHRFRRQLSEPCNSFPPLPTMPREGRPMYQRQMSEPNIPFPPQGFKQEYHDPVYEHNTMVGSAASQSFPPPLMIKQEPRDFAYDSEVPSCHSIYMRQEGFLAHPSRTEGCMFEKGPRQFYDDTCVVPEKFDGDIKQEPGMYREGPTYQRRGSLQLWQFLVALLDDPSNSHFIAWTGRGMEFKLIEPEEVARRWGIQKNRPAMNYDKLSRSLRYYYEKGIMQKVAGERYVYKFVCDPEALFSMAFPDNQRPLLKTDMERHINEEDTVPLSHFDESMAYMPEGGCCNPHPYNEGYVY

With TGTCAT, the binding signal in the experiment with FLI1 is 1.24 fold enrichment (6-mer frequency, TF over GST control); with ELK1, 1.08 fold enrichment (6-mer frequency, TF over GST control); with GABPA, 1.18 fold enrichment (6-mer frequency, TF over GST control); in the experiment with ERG it was 1.11 fold enrichment (6-mer frequency, TF over GST control); in the experiment with ELF1, 1.15 fold enrichment (6-mer frequency, TF over GST control); in the experiment with EHF, 1.17 fold enrichment (6-mer frequency, TF over GST control). Besides, the binding signal with SPI1 is 1.09 fold enrichment (6-mer frequency, TF over GST control); with SPIB, 1.2 fold enrichment (6-mer frequency, TF over GST control); in the experiment with ELK3 it was 1.04 fold enrichment (6-mer frequency, TF over GST control); with FEV, 1.1 fold enrichment (6-mer frequency, TF over GST control); with ETV5 it was 1.18 fold enrichment (6-mer frequency, TF over GST control); with SPIC, 1.16 fold enrichment (6-mer frequency, TF over GST control). The binding signal in the experiment with ELF4 was 1.13 fold enrichment (6-mer frequency, TF over GST control); in the experiment with ELK4 it was 1.08 fold enrichment (6-mer frequency, TF over GST control); with ETV2, 1.11 fold enrichment (6-mer frequency, TF over GST control); with ELF3, 1.06 fold enrichment (6-mer frequency, TF over GST control); in the experiment with ETV1 it was 1.18 fold enrichment (6-mer frequency, TF over GST control).
For the sequence CAACCT, the binding signal with FLI1 was 1.2 fold enrichment (6-mer frequency, TF over GST control); in the experiment with ELK1, 1.16 fold enrichment (6-mer frequency, TF over GST control); in the experiment with GABPA, 1.23 fold enrichment (6-mer frequency, TF over GST control); with ERG it was 1.13 fold enrichment (6-mer frequency, TF over GST control); in the experiment with ELF1, 1.2 fold enrichment (6-mer frequency, TF over GST control); with EHF, 1.21 fold enrichment (6-mer frequency, TF over GST control). The binding signal with SPI1 was 1.14 fold enrichment (6-mer frequency, TF over GST control); with SPIB, 1.17 fold enrichment (6-mer frequency, TF over GST control); with ELK3 it was 1.08 fold enrichment (6-mer frequency, TF over GST control); with FEV it was 1.21 fold enrichment (6-mer frequency, TF over GST control); with ETV5, 1.18 fold enrichment (6-mer frequency, TF over GST control); in the experiment with SPIC, 1.13 fold enrichment (6-mer frequency, TF over GST control). Moreover, the binding signal with ELF4 is 1.11 fold enrichment (6-mer frequency, TF over GST control); with ELK4 it was 1.15 fold enrichment (6-mer frequency, TF over GST control); with ETV2, 1.28 fold enrichment (6-mer frequency, TF over GST control); with ELF3, 1.12 fold enrichment (6-mer frequency, TF over GST control); with ETV1, 1.2 fold enrichment (6-mer frequency, TF over GST control).

(Values after article PMC7862700, “An all-to-all approach to the identification of sequence-specific readers for epigenetic DNA modifications on cytosine”.)
